Among the test systems are NCI-H23 lung; NCI-H226 lung; NCI-H322M lung; HOP-62 NSCLC; NCI-H460 lung; 786-0 renal; MDA-MB-231 breast; SF-268 CNS; SF-539 CNS; M14 melanoma; U251 CNS; PC-3 prostate; UACC-62 melanoma; SK-MEL-28 melanoma; UO-31 renal; OVCAR-3 ovarian; SW-620 colon; MCF7 breast; HCT-116 colon; KM12 colon.
What all share (test): NCI-60 one-dose screen, 48 h (100 = growth as untreated, 0 = no growth, -100 = all killed)
Settings in all cases: 10 µM unless noted

Compounds without any hit were thinned out: in the full panel of roughly 83,000, 20% have a hit.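 The test compound was applied at a single concentration to cells in 96-well plates for 48 hours, and percent growth was recorded.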 Unmarked numbers belong to inactive results. The source made the active and inactive calls. The calls were made as follows: active = growth percent below 10; inactive = the rest.

As to `CN=C(NN)NN`, the growth with NCI-H23 lung is 102%; in the assay on NCI-H226 lung, 109%; in the assay with NCI-H322M lung, 114%; in the assay on HOP-62 NSCLC, 135%; in the assay on NCI-H460 lung it was 111%; in the assay with 786-0 renal, 103%. Also, the growth in the assay with MDA-MB-231 breast was 120%; in the assay with SF-268 CNS it was 103%; in the assay with SF-539 CNS it was 104%; in the assay on M14 melanoma, 105%; in the assay with U251 CNS, 98.5%; in the assay with PC-3 prostate, 93.3%. The growth is 116% in the assay with UACC-62 melanoma; 118% in the assay on SK-MEL-28 melanoma; 90.8% in the assay on UO-31 renal; 102% in the assay on OVCAR-3 ovarian; 107% with SW-620 colon; 99.3% with MCF7 breast. The results for the growth with HCT-116 colon and in the assay with KM12 colon were 109% and 108%, respectively.

For the molecule `CCC(C)/C=C(C)/C=C/C(=O)c1c(O)c(-c2ccc(O)cc2)c[nH]c1=O` (stereo not given), the growth with NCI-H23 lung was 64.6%; in the assay with NCI-H226 lung, 91.5%; with NCI-H322M lung, 59.3%; in the assay with HOP-62 NSCLC, 60.8%; in the assay with NCI-H460 lung, 31.6%; in the assay on 786-0 renal, 49.7%. Further, the growth was 70% with MDA-MB-231 breast; 33.3% in the assay with SF-268 CNS; 61.7% in the assay on SF-539 CNS; 79.1% with M14 melanoma; 40.9% in the assay on U251 CNS; 45% in the assay on PC-3 prostate. The growth in the assay with UACC-62 melanoma was 48.8%; in the assay on SK-MEL-28 melanoma it was 91%; in the assay on UO-31 renal it was 35%; in the assay with OVCAR-3 ovarian it was 40.7%; with SW-620 colon it was 39.6%; with MCF7 breast, 18.6%. Moreover, the growth was 39% in the assay on HCT-116 colon and 40.6% with KM12 colon.

As to `CC1(C)N=C(N)N=C(N)N1c1ccc(CCCCc2ccc(Cl)cc2S(=O)(=O)F)c(Cl)c1`, the growth with NCI-H23 lung is 25.6%; with NCI-H226 lung it was 30.6%; in the assay with NCI-H322M lung it was 34.2%; with HOP-62 NSCLC, 33.4%; with NCI-H460 lung, 8.45% (active); in the assay with 786-0 renal, 20.4%. The growth in the assay with MDA-MB-231 breast was 27.4%; in the assay with SF-268 CNS, 25.2%; in the assay with SF-539 CNS, 19.6%; in the assay on M14 melanoma it was 18%; with U251 CNS, 15.3%; with PC-3 prostate, 21.3%. The growth was 22.5% in the assay on UACC-62 melanoma; 37.8% with SK-MEL-28 melanoma; 60.7% in the assay with UO-31 renal; 25.2% with OVCAR-3 ovarian; 11.9% with SW-620 colon; 13.3% in the assay on MCF7 breast. In addition, the growth with HCT-116 colon is 14.9%; in the assay with KM12 colon, 15.7%.

On to `Nc1cccc(CC(=O)Nc2ccc(S(=O)(=O)F)cc2)c1`, for which the growth in the assay on NCI-H23 lung was 99.7%; in the assay with NCI-H226 lung it was 93.9%; in the assay on NCI-H322M lung it was 104%; in the assay with HOP-62 NSCLC, 90.3%; with NCI-H460 lung, 102%; with 786-0 renal, 96.9%. Also, the growth is 94.4% with MDA-MB-231 breast; 107% with SF-268 CNS; 97.4% in the assay on SF-539 CNS; 90.7% with M14 melanoma; 102% in the assay with U251 CNS; 82.2% in the assay with PC-3 prostate. Also, the growth in the assay on UACC-62 melanoma was 90.5%; in the assay on SK-MEL-28 melanoma, 87.5%; in the assay on UO-31 renal, 86.2%; with OVCAR-3 ovarian, 102%; in the assay on SW-620 colon, 84.3%; with MCF7 breast it was 86.7%. Besides, the growth in the assay with HCT-116 colon was 96.9%; in the assay with KM12 colon it was 92.2%.

For `N#C[Se]CCN1C(=O)C2C(C1=O)[C@H]1C=C[C@@H]2S1` (stereo not given in full), the growth in the assay with NCI-H23 lung was -11.7% (active); in the assay on NCI-H226 lung, -54.6% (active); in the assay on NCI-H322M lung it was -1.58% (active); with HOP-62 NSCLC it was -63.3% (active); in the assay on NCI-H460 lung, 2.86% (active); in the assay on 786-0 renal, -30.5% (active). Besides, the growth in the assay on MDA-MB-231 breast is -40.5% (active); in the assay on SF-268 CNS it was -45.2% (active); in the assay with SF-539 CNS, -70.5% (active); in the assay with M14 melanoma, -13.6% (active); with U251 CNS it was -56.9% (active); in the assay on PC-3 prostate, 5.36% (active). For the same molecule, the growth with UACC-62 melanoma is 18.9%; with SK-MEL-28 melanoma, -19.2% (active); with UO-31 renal, -90.7% (active); in the assay on OVCAR-3 ovarian, -64.6% (active); with SW-620 colon, 42.9%; in the assay on MCF7 breast it was 5.71% (active). Moreover, the figures for the growth in the assay with HCT-116 colon and with KM12 colon were -35.4% (active) and 15.2%, respectively.

`CC[C@H](C)[C@H](NC(=O)Nc1ccccc1)C(=O)N(C)[C@H](C[C@@H](OC(C)=O)c1nc(C(=O)N[C@@H](Cc2ccccc2)C[C@H](C)C(=O)OC)cs1)C(C)C`: the growth with NCI-H23 lung was 23.6%; with NCI-H226 lung it was 24.5%; in the assay on NCI-H322M lung it was 48.4%; in the assay on HOP-62 NSCLC it was 20.3%; in the assay on NCI-H460 lung, 1.7% (active); in the assay with 786-0 renal, 18.1%. Besides, the growth in the assay on MDA-MB-231 breast is -4.27% (active); in the assay with SF-268 CNS, 18.8%; in the assay with SF-539 CNS, -26.3% (active); in the assay with M14 melanoma, -7.55% (active); in the assay with U251 CNS, 7.23% (active); in the assay on PC-3 prostate, 21.6%. Further, the growth with UACC-62 melanoma is 15.1%; in the assay with SK-MEL-28 melanoma, 52.1%; in the assay with UO-31 renal it was 26.7%; in the assay with OVCAR-3 ovarian, -40.4% (active); with SW-620 colon it was 17%; in the assay on MCF7 breast it was 12.4%. Moreover, the growth in the assay with HCT-116 colon is 6.85% (active); with KM12 colon it was 4.31% (active).

On to `COc1ccc(C(=O)c2ccc([As]=O)cc2)cc1` (stereo not given), for which the growth with NCI-H23 lung is -43.4% (active); with NCI-H226 lung it was -59.6% (active); in the assay on NCI-H322M lung it was -94.1% (active); in the assay with HOP-62 NSCLC, -86.1% (active); with NCI-H460 lung, -62.5% (active); in the assay with 786-0 renal, -99.5% (active). Further, the growth in the assay on MDA-MB-231 breast is -71% (active); in the assay on SF-268 CNS, -83.5% (active); in the assay on SF-539 CNS, -91.6% (active); in the assay with M14 melanoma it was -84% (active); with U251 CNS, -98.1% (active); in the assay with PC-3 prostate, -86.3% (active). Also, the growth in the assay with UACC-62 melanoma was -82.1% (active); in the assay on SK-MEL-28 melanoma it was -87.1% (active); in the assay on UO-31 renal it was -95% (active); in the assay with OVCAR-3 ovarian, -40.4% (active); in the assay on SW-620 colon, -64.4% (active); with MCF7 breast, -20.3% (active). Besides, the growth was -83.3% (active) in the assay on HCT-116 colon and -93.7% (active) in the assay on KM12 colon.

As to `CC(=O)Oc1ccc(Cl)cc1`, the growth in the assay on NCI-H23 lung was 94.2%; in the assay with NCI-H226 lung, 91.3%; in the assay with NCI-H322M lung, 106%; in the assay on HOP-62 NSCLC, 87.8%; with NCI-H460 lung, 101%; with 786-0 renal it was 99.5%. Besides, the growth in the assay on MDA-MB-231 breast was 95.8%; in the assay on SF-268 CNS, 83.6%; with SF-539 CNS, 89.1%; with M14 melanoma it was 98.6%; in the assay on U251 CNS it was 97.8%; with PC-3 prostate it was 91.3%. For the same molecule, the growth with UACC-62 melanoma is 91.9%; in the assay on SK-MEL-28 melanoma, 89.5%; in the assay with UO-31 renal it was 59%; with OVCAR-3 ovarian it was 63.7%; in the assay on SW-620 colon, 89.9%; in the assay on MCF7 breast, 87.4%. In addition, the growth in the assay on HCT-116 colon was 95.3%; in the assay with KM12 colon, 86.3%.

(Values after PubChem BioAssay (NCI).)
